# In all, about 33,000 sequences were measured (“e-score”: median about -0.053, highest 2% from about 0.38 on). Shown is part of a subset that was picked to be rich in the highest values.
# Target: T1, SIX1 homeodomain (reference allele) (human, UniProt Q15475 108-198)
# T1 sequence: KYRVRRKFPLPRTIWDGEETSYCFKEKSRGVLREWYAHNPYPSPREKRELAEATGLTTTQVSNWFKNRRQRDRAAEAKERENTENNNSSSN
# Assay: universal protein binding microarray; Universal all-10-mer PBM (8x60K, AMADID 030236), 300 nM GST-tagged protein, Alexa Fluor 488 anti-GST; buffer, salt, pH and temperature not stated (as in Berger); high values mean tight binding
# Settings: protein: ivt; tags: N-terminal GST; dsDNA, one strand shown
# Method in brief: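 Binding of GST-tagged homeodomains is given as 8-mer E-scores from the Universal PBM Analysis Suite. The proteins were produced by in vitro transcription/translation, quantified by anti-GST western blot against a recombinant GST standard curve, and applied in duplicate at 300 nM final concentration to universal 'all 10-mer' protein binding microarrays (8×60K format).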
row,Sequence,binding signal
1,CCTCATCG,0.185 ± 0.0079 E-score
2,CGACACCG,0.427 ± 0.0217 E-score
3,ATATCAGG,0.403 ± 0.0398 E-score
4,AGATACTC,0.402 ± 0.0473 E-score
5,ACTGATCA,0.181 ± 0.00344 E-score
6,ATATTCCC,0.305 ± 0.0527 E-score
7,CCCATGGG,0.152 ± 0.0229 E-score
8,CACTATCA,0.276 ± 0.0303 E-score
9,ACACGGGC,0.179 ± 0.0209 E-score
10,CTCCAGGA,0.161 ± 0.0145 E-score
11,CAGATTAA,0.217 ± 0.0579 E-score
12,ATATAACG,0.2329 ± 0.00214 E-score
13,GAGGTATC,0.4767 ± 0.00464 E-score
14,AGTAGTAT,0.349 ± 0.0523 E-score
15,ATCGCTCA,0.192 ± 0.00955 E-score
16,TACTGACA,0.182 ± 0.0373 E-score
17,CAATCCCG,0.155 ± 0.0636 E-score
18,ATCCTGCC,0.175 ± 0.00513 E-score
19,ATATCGAA,0.393 ± 0.0367 E-score
20,AAGAGATA,0.235 ± 0.141 E-score
21,GGCGTATA,0.179 ± 0.0032 E-score
22,ACACCGGA,0.364 ± 0.0193 E-score
23,GGGATATA,0.433 ± 0.0145 E-score
24,GACACCTA,0.3565 ± 0.0024 E-score
25,ACTATACT,0.211 ± 0.0749 E-score

row,Sequence,binding signal
1,AGAGATAC,0.38 ± 0.00418 E-score
2,AACGCATA,0.203 ± 0.0681 E-score
3,GAAGTATC,0.407 ± 0.0492 E-score
4,TATCGTGA,0.279 ± 0.00354 E-score
5,AGGGGATC,0.426 ± 0.0173 E-score
6,ACTAATAC,0.225 ± 0.029 E-score
7,TATATACA,0.284 ± 0.0122 E-score
8,GCGATCAA,0.18 ± 0.0413 E-score
9,CCTGGATC,0.251 ± 0.0575 E-score
10,GTCTAGTA,0.158 ± 0.0279 E-score
11,CCATAGGG,0.162 ± 0.116 E-score
12,GAATACCA,0.278 ± 0.0281 E-score
13,GATCAGTA,0.347 ± 0.00373 E-score
14,CTCAGATA,0.31 ± 0.032 E-score
15,CGGTTTCA,0.152 ± 0.0123 E-score
16,ATCGCGTA,0.189 ± 0.0511 E-score
17,CTCGATGA,0.165 ± 0.00668 E-score
18,GATCTTTA,0.164 ± 0.0165 E-score
19,CCGACACC,0.438 ± 0.013 E-score
20,ATCGCCCG,0.198 ± 0.0602 E-score
21,TATCATAA,0.381 ± 0.0345 E-score
22,CTGCTATC,0.292 ± 0.00957 E-score
23,CGGATAAG,0.187 ± 0.0213 E-score
24,AGGATAGG,0.306 ± 0.0312 E-score
25,ATCGCTGA,0.226 ± 0.0497 E-score

row,Sequence,binding signal
1,GATACCCC,0.4957 ± 0.00126 E-score
2,GATCCCGC,0.375 ± 0.0422 E-score
3,CATGATAG,0.274 ± 0.0672 E-score
4,AAATACGG,0.19 ± 0.0109 E-score
5,ATGATACC,0.4885 ± 0.000523 E-score
6,ATGGGGTC,0.168 ± 0.00238 E-score
7,GATACGGA,0.455 ± 0.00852 E-score
8,GGATAGAC,0.151 ± 0.00296 E-score
9,ATATCCGG,0.4206 ± 0.00416 E-score
10,ATTATATA,0.254 ± 0.0255 E-score
11,GGATGGTA,0.214 ± 0.0386 E-score
12,AATACCAA,0.278 ± 0.0235 E-score
13,ACCGATCG,0.272 ± 0.0437 E-score
14,ATACCCCC,0.454 ± 0.015 E-score
15,GACCCGGC,0.183 ± 0.012 E-score
16,GTGGATCA,0.4 ± 0.0347 E-score
17,ATGATCGG,0.294 ± 0.0125 E-score
18,ATGTGAGA,0.165 ± 0.0625 E-score
19,ATACCCTG,0.439 ± 0.0103 E-score
20,CGATACAG,0.313 ± 0.044 E-score
21,GATACAGA,0.268 ± 0.0783 E-score
22,TATTATCA,0.187 ± 0.0898 E-score
23,GTGTCCCA,0.204 ± 0.0515 E-score
24,GGACACGA,0.176 ± 0.0225 E-score
25,AGGTATAG,0.262 ± 0.0777 E-score

row,Sequence,binding signal
1,GATCATGC,0.242 ± 0.0641 E-score
2,CGATCTAG,0.1577 ± 0.00153 E-score
3,ATCATACC,0.351 ± 0.0212 E-score
4,CGAGATCC,0.325 ± 0.0133 E-score
5,ACTGTATA,0.239 ± 0.0136 E-score
6,ATACCTAT,0.398 ± 0.0488 E-score
7,AGACGGAT,0.402 ± 0.0158 E-score
8,TGAAACCA,0.163 ± 0.0347 E-score
9,GAGATCGC,0.27 ± 0.0213 E-score
10,ATGGAGGA,0.155 ± 0.0279 E-score
11,ACATATGA,0.166 ± 0.0311 E-score
12,AAGGGTGT,0.32 ± 0.00631 E-score
13,ATATCCTG,0.394 ± 0.0206 E-score
14,CTTAATAC,0.281 ± 0.0535 E-score
15,CAGCTATC,0.25 ± 0.0918 E-score
16,GGGATCTA,0.272 ± 0.0387 E-score
17,GGATATAA,0.352 ± 0.0244 E-score
18,AAAGGGAT,0.253 ± 0.0943 E-score
19,AGAGCGAT,0.159 ± 0.0536 E-score
20,ATATGATG,0.202 ± 0.0156 E-score
21,ATCGGTTC,0.248 ± 0.0232 E-score
22,CAAACCCG,0.174 ± 0.0382 E-score
23,GCGTTAGA,0.197 ± 0.00519 E-score
24,ATGCATCA,0.198 ± 0.0685 E-score
25,TGTATTAA,0.275 ± 0.027 E-score

row,Sequence,binding signal
1,AATCCGAC,0.189 ± 0.00791 E-score
2,ACCCAGCT,0.181 ± 0.00331 E-score
3,ATATAGAG,0.202 ± 0.0348 E-score
4,CAGATACG,0.334 ± 0.0281 E-score
5,ATTCGATA,0.302 ± 0.0451 E-score
6,ATCCGGGG,0.418 ± 0.0155 E-score
7,GATATATA,0.377 ± 0.0449 E-score
8,ATACATAG,0.177 ± 0.0401 E-score
9,CCCCTATA,0.198 ± 0.0352 E-score
10,TCATATGA,0.303 ± 0.0253 E-score
11,CAATACCA,0.375 ± 0.0246 E-score
12,AATATCGG,0.312 ± 0.0183 E-score
13,AAACCCAT,0.169 ± 0.00646 E-score
14,CGAGATAC,0.381 ± 0.00544 E-score
15,AGATATGC,0.353 ± 0.0369 E-score
16,CGATGCAG,0.21 ± 0.0529 E-score
17,CGGAGATC,0.322 ± 0.00475 E-score
18,ATGGTATC,0.469 ± 0.00713 E-score
19,AATCCGGC,0.228 ± 0.0229 E-score
20,AAAATACC,0.181 ± 0.0716 E-score
21,ACCATGTA,0.197 ± 0.0756 E-score
22,ATCCCTTG,0.271 ± 0.0326 E-score
23,AGGATCGA,0.289 ± 0.0472 E-score
24,TATCGGCA,0.244 ± 0.0173 E-score
25,AGTGAGAC,0.198 ± 0.0551 E-score

row,Sequence,binding signal
1,ACGGTATC,0.461 ± 0.00576 E-score
2,GCATGATA,0.4269 ± 0.00375 E-score
3,ACCATATA,0.274 ± 0.008 E-score
4,ACTATACC,0.294 ± 0.0358 E-score
5,ATCCGCTC,0.377 ± 0.0055 E-score
6,ATCATCTC,0.371 ± 0.00868 E-score
7,ACACCTAA,0.261 ± 0.0204 E-score
8,ATCGGGCC,0.188 ± 0.0382 E-score
9,CAATCCCA,0.177 ± 0.00991 E-score
10,GATCGCGC,0.197 ± 0.0401 E-score
11,ACACCACA,0.328 ± 0.0113 E-score
12,CGCGACAC,0.254 ± 0.0327 E-score
13,CAGATAGG,0.245 ± 0.0333 E-score
14,ACACCCGA,0.294 ± 0.0236 E-score
15,ACACCATA,0.302 ± 0.022 E-score
16,ATATAATA,0.322 ± 0.053 E-score
17,GGATAATA,0.328 ± 0.0761 E-score
18,GAGATAGA,0.183 ± 0.00408 E-score
19,CCCAAGCA,0.263 ± 0.00886 E-score
20,ACACCTCC,0.347 ± 0.0177 E-score
21,AGATCACT,0.385 ± 0.0244 E-score
22,AGATCAGA,0.215 ± 0.0541 E-score
23,GCGACCGA,0.151 ± 0.024 E-score
24,AATACCCC,0.4268 ± 0.000757 E-score
25,CCCCTATC,0.405 ± 0.0204 E-score

row,Sequence,binding signal
1,CATACGGA,0.178 ± 0.0693 E-score
2,AAGCGATC,0.239 ± 0.00546 E-score
3,ATCCACTG,0.152 ± 0.0476 E-score
4,CAGCTATA,0.172 ± 0.0266 E-score
5,CCTAGATC,0.228 ± 0.0313 E-score
6,GTGATCGA,0.159 ± 0.103 E-score
7,CTATCGTC,0.163 ± 0.0581 E-score
8,GCTCATCC,0.219 ± 0.00236 E-score
9,TATTGGCA,0.223 ± 0.0277 E-score
10,ACGATCGT,0.154 ± 0.0131 E-score
11,ATATAGTA,0.304 ± 0.0257 E-score
12,CGGGATTA,0.263 ± 0.0233 E-score
13,GAGTATAA,0.179 ± 0.136 E-score
14,CGAGACAC,0.176 ± 0.0324 E-score
15,CTGGTATC,0.45 ± 0.00737 E-score
16,GATCCCTA,0.3831 ± 0.000778 E-score
17,ATAGTATC,0.426 ± 0.0263 E-score
18,AAACGTAT,0.262 ± 0.0965 E-score
19,ATATGCCC,0.339 ± 0.0543 E-score
20,AGCGATCG,0.211 ± 0.0392 E-score
21,ACACCCTC,0.306 ± 0.00827 E-score
22,ATACTTTA,0.261 ± 0.0614 E-score

# Reference: article PMC10668032, “Altered binding affinity of SIX1-Q177R correlates with enhanced WNT5A and WNT pathway effector expression in Wilms tumor”
